Source: PubChem
A selection: hits, their analogues and other compounds. The true share with any hit is near 0.63%.
gsp antagonist – qHTS for Antagonists of gsp, the Etiologic Mutation Responsible for Fibrous Dysplasia/McCune-Albright Syndrome: qHTS; gsp-mutant cells, cAMP HTRF, 30 min; Potency, µM (titrated, usually from 76.9 µM), for the others: at the top dose activity change, negative = inhibition, most hits filed as inhibitors; hit rate 0.4% among 340,000; AID 624288, 2012; calls by dose curve; cell line not stated here;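 further: intracellular cAMP measured with PDE inhibitor Ro 20-1724 present during compound exposure; potency means the concentration at half of the fitted maximal effect; on the % scale 0 is the no-effect control and ±100 the full control effect; nearly all actives have a fitted effect of over 65% in size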
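HTRF cAMP read-out (cAMP-d2 plus anti-cAMP antibody-K in lysis buffer, 30 min RT). Before lysis, cells are exposed to compounds with […] for 30 min at 37C in DPBS containing Ca/Mg, BSA and Tween 20.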
gsp ag – qHTS for Agonist of gsp, the Etiologic Mutation Responsible for Fibrous Dysplasia/McCune-Albright Syndrome: qHTS. gsp mutant cells, cAMP HTRF, 30 min. Potency, µM (titrated, usually from 76.9 µM), without a hit: at the highest dose activation (cAMP increase), usual class: activators. hit rate 0.13% among 340,000; active means well fitted activation curve with a large enough effect; inconclusive means small, poorly fitted or top-dose-only effect, or another doubt; inactive means no such curve, though single readings can be large or run the other way; cell line not stated here;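 further: phosphodiesterase inhibitor Ro 20-1724 added with compounds to block cAMP breakdown; potency means the concentration at half of the fitted maximal effect; nearly all actives have a fitted effect of over 60% in size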
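Cells stably selected in G418 were plated at 2000/well, grown 16-24 hr, then given compounds in DMSO with the PDE inhibitor […] (300 uM solution added) for 30 min at 37C; cAMP was read by HTRF.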
TSHR antagonist – Antagonists of the Thyroid Stimulating Hormone Receptor: HTS campaign; Thyrotropin receptor (Homo sapiens), P16473; activity change, negative = inhibition, % at 11.5 µM; TSHR-expressing cells, TSH-stimulated cAMP HTRF, 2 h; hits give low values; hit rate 0.2% among 330,000;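 active means activity change below a set negative limit, meaning inhibition stronger than a set level, cut at about -70% in these data; inconclusive means activity change between two set negative limits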; further: on the % scale 0 is the no-effect control and ±100 the full control effect
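TSHR-expressing cells, 200/well, pre-treated with compound, then stimulated with EC80 TSH (4nM final) for 2 hours at 37 deg C. cAMP measured by competitive HTRF: anti-cAMP cryptate antibody in lysis buffer plus cAMP-d2, read after 30 minutes at room temperature.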
Pin1 inhibitor – qHTS Assay to Find Inhibitors of Pin1 | Potency, µM (highest dose often 115 µM), for the others: at the highest dose activity, negative = inhibition, usual class: inhibitors | Pin1 FP peptide displacement, HiFluor488, 10 min | Peptidyl-prolyl cis-trans isomerase NIMA-interacting 1 (Homo sapiens), Q13526 | hit rate 0.009% among 390,000; active means well fitted inhibition curve with a large enough effect in the polarisation, with a control signal flat, not every such curve was filed as active; inconclusive means small, poorly fitted or top-dose-only effect, or effect the other way, or a change in a side signal; inactive means no such curve, though single readings can be large or run the other way; the % refers to the polarisation; further: potency means the concentration at half of the fitted maximal effect; on the % scale 0 is the no-effect control and ±100 the full control effect
Target sequence (Q13526 whole entry, looked up): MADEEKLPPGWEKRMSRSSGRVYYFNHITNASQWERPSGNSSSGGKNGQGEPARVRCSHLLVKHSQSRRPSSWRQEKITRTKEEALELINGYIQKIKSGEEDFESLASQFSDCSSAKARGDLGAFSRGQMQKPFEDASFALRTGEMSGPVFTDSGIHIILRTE
TCR act – Activators of T cell receptors: qHTS campaign; 330,000 tested, under 10 active; primary human leukocytes, anti-CD3, IL-2 HTRF, 48 h; Potency, µM (top dose mostly 9.22 µM), for inactives: top-dose activation of IL-2 secretion, hits mostly activators; active means well fitted activation curve with a large enough effect; inconclusive means small, poorly fitted or top-dose-only effect, or another doubt; inactive means no such curve, though single readings can be large or run the other way; further: % of control where 0% means no effect
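HTRF read-out of IL-2 secretion: europium cryptate donor excited at 320nm, d2 acceptor emission at 665nm. Cells were primary human leukocytes incubated 48 hr with compounds and a-CD3 beads, supplying TCR signal only.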
An asterisk follows results filed as active; [ ] = remark or other dose.

`COC(=O)CNC(c1ccccc1)c1cc(C)ccc1NS(=O)(=O)c1ccc(C)cc1` (centres undefined) gave gsp antagonist -15.9%, gsp ag 8.7%[15.4 µM], TSHR antagonist 5.0, Pin1 inhibitor -4.6% and TCR act 2.4%[46.1 µM].
Screening CCn1c(=S)sc2c(=O)n(CC(=O)Nc3ccccc3)c(C)nc21 returned gsp antagonist -24.6%, gsp ag -24.9%, TSHR antagonist -14.1, Pin1 inhibitor -6.9% and TCR act -3.8%.
`CCC(=O)Nc1cc(C(=O)O)ccc1Sc1ccc(Cl)cc1` gave gsp antagonist -14.4%, gsp ag 20.8%, TSHR antagonist -7.5, Pin1 inhibitor -10.0% and TCR act -7.6%.
Screening Cc1ccc2oc(C(=O)NCCC3CCCCO3)c(C)c2c1 (centres undefined) returned gsp antagonist -7.9%, gsp ag -5.2%, TSHR antagonist -7.8, Pin1 inhibitor -3.7% and TCR act 2.1%.
`Nc1ccn(Cc2ccccc2F)n1` gave gsp antagonist 2.2%, gsp ag 0.2%[15.4 µM], TSHR antagonist -72.5*, Pin1 inhibitor 9.2% and TCR act -5.5%.
For COc1ccc(C(=O)NCC(=O)OCC(=O)NC(=O)c2ccc(C(C)(C)C)cc2)cc1OC the results were gsp antagonist 50.1µM*, gsp ag 0.0%, TSHR antagonist 8.2, Pin1 inhibitor inconclusive and TCR act -5.6%.
CN(C)c1ccc(-c2nc3cc(N)ccc3o2)cc1 was read as gsp antagonist 12.2%, gsp ag 20µM*, TSHR antagonist -4.5, Pin1 inhibitor 5.6% and TCR act -10.1%.
For CCN(CC)S(=O)(=O)c1cccc(C(=O)Nc2nnc(C)s2)c1 the results were gsp antagonist -14.9%, gsp ag 21.0%[15.4 µM], TSHR antagonist 18.3, Pin1 inhibitor -0.1% and TCR act 1.8%.
For O=C(CSc1nncs1)N1c2ccccc2Sc2ccccc21 the results were gsp antagonist -18.3%, gsp ag -9.8%, TSHR antagonist -70.9*, Pin1 inhibitor -1.4% and TCR act 1.4%.
N#C/C(=N\Nc1ccc(Cl)c(Cl)c1)C(=O)C1CC1 was read as gsp antagonist 25.1µM*, gsp ag -24.1%, TSHR antagonist inconclusive, Pin1 inhibitor -13.2% and TCR act 6.3%.
O=C(c1ccc2c(c1)OCO2)N1CCN(S(=O)(=O)c2ccc(Cl)cc2)CC1 was read as gsp antagonist -21.4%, gsp ag 2.8%[15.4 µM], TSHR antagonist -96.1*, Pin1 inhibitor 3.8% and TCR act -3.4%.
`COc1ccc(Cc2ccccc2C(=O)O)cc1` gave gsp antagonist 0.8%, gsp ag inconclusive, Pin1 inhibitor -1.0% and TCR act 2.4%.
O=C(OCCN1C(=O)c2ccccc2C1=O)c1cc(S(=O)(=O)N2CCOCC2)ccc1Cl was read as gsp antagonist 0.6%, gsp ag -43.4%, TSHR antagonist 15.5, Pin1 inhibitor 3.0% and TCR act -3.0%.
COc1cccc(Nc2ncnc3ccc(Br)cc23)c1 was read as gsp ag -1.5%.
For CN1CCN(C2=CC3=CC(=C(C#N)C#N)CCC3CC2)CC1 (centres undefined) the results were gsp antagonist inconclusive, gsp ag -0.8%[15.4 µM], TSHR antagonist -92.7*, Pin1 inhibitor inconclusive and TCR act 8.4%.
For CCn1c(SCC(=O)Nc2nccs2)nnc1-c1ccc(S(=O)(=O)N2CCCCCC2)cc1 the results were gsp antagonist 39.8µM*, gsp ag 19.8%, TSHR antagonist -9.5, Pin1 inhibitor 9.3% and TCR act 5.6%.
For COc1ccc(OC)c2c1C(=O)C(Cl)=C(Cl)C2=O the results were gsp antagonist 35.5µM*, gsp ag -68.7%, TSHR antagonist -103.4*, Pin1 inhibitor inconclusive and TCR act 11.7%.
`Cc1cc(-c2ccccc2)n2nc(-c3cccc(Br)c3)cc2n1` gave Pin1 inhibitor 2.1%.
O=C(Nc1ccccn1)c1cc(-c2cccnc2)nc2ccc(Br)cc12 was read as gsp antagonist 13.4%, gsp ag 39.8µM*, TSHR antagonist -3.2, Pin1 inhibitor 32.4% and TCR act -14.6%[46.1 µM].
For COc1ccc(OC)c2c1C(=O)c1ccccc1C2=O the results were gsp antagonist 13.0%, gsp ag 7.8%, TSHR antagonist -0.5 and TCR act 2.9%.
For CCc1ccccc1NC(=O)CC1Sc2ccc(C(F)(F)F)cc2NC1=O (centres undefined) the results were Pin1 inhibitor -2.9%.
Screening CC(C)(C)C1CCc2c(sc(NC(=O)C3CC=CCC3C(=O)O)c2C#N)C1 (centres undefined) returned gsp antagonist 39.8µM*, gsp ag -4.2%, TSHR antagonist -15.3, Pin1 inhibitor inconclusive and TCR act -10.0%[46.1 µM].
CN(C(=S)Nc1ccc(SC(F)F)cc1)C(c1ccccc1)c1ccccc1 was read as gsp antagonist 6.31µM*, gsp ag 2.1%, TSHR antagonist -23.7, Pin1 inhibitor 2.0% and TCR act 0.6%.
CCOC(=O)COc1nc(-c2ccco2)cc(-c2ccco2)c1C#N was read as gsp antagonist -22.5%, gsp ag 3.5%[15.4 µM], TSHR antagonist -3.7, Pin1 inhibitor 60.3% and TCR act -2.0%.
Screening N/C(Cc1ccc([N+](=O)[O-])cc1)=N\OC(=O)Cc1ccc(Cl)cc1 returned gsp antagonist -11.5%, gsp ag 5.6%, TSHR antagonist -77.3*, Pin1 inhibitor 3.9% and TCR act 1.3%[46.1 µM].
Screening O=C(Nc1nncs1)c1c(F)c(F)c(F)c(F)c1F returned gsp antagonist 39.8µM*, gsp ag -0.6%, TSHR antagonist -7.3, Pin1 inhibitor inconclusive and TCR act -0.3%.
For Cc1ccc(S(=O)(=O)Nc2ccc3c(c2)nc(CCN2CCOCC2)n3C)cc1 the results were gsp antagonist -2.0%, gsp ag 16.1%, TSHR antagonist 28.7, Pin1 inhibitor -3.7% and TCR act 0.8%.
Cn1c([N+](=O)[O-])cnc1N1CCN(c2nncs2)C1=O was read as gsp antagonist 5.0%, gsp ag 10µM*, TSHR antagonist 8.6, Pin1 inhibitor -1.2% and TCR act 4.1%.
